About 83,000 compounds went through this panel and 20% of them were active in at least one assay; those are over-represented in the sample as a whole.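 Assay: single dose, 48 h. Readout: percent growth (0 = no net growth; negative = cell death). Active: <10.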 Active and inactive are the calls of the source.
Tests used:
Assay in all cases: NCI-60 one-dose screen, 48 h (100 = growth as untreated, 0 = no growth, -100 = all killed)
Conditions in all cases: 10 µM unless noted
T-47D breast = tested on: T-47D breast
BT-549 breast = tested on: BT-549 breast
MDA-MB-435 melanoma = tested on: MDA-MB-435 melanoma
SW-620 colon = tested on: SW-620 colon
MCF7 breast = tested on: MCF7 breast
HCT-116 colon = tested on: HCT-116 colon
HCC-2998 colon = tested on: HCC-2998 colon
KM12 colon = tested on: KM12 colon

Measured: growth

CCc1ccc(CCCC(=O)O)cc1
inactive: T-47D breast 98.8% | BT-549 breast 101% | MDA-MB-435 melanoma 103% | SW-620 colon 108% | MCF7 breast 93.6% | HCT-116 colon 98.1% | HCC-2998 colon 117% | KM12 colon 106%

CC(=O)O[C@@H]1C[C@]2(C(C)C)O[C@@]1(C)[C@@H]1CCC(C)=C1[C@@H]2OC(=O)/C=C/c1ccccc1
inactive: T-47D breast 76.8% | BT-549 breast 105% | MDA-MB-435 melanoma 91.9% | SW-620 colon 90.6% | MCF7 breast 83.9% | HCT-116 colon 88.5% | HCC-2998 colon 103% | KM12 colon 92.8%

CC1CCN(CCOc2ccc(CNc3ccc4nc(CCC5CCCCC5)[nH]c4c3)cc2)CC1
active: T-47D breast -32.8% | MDA-MB-435 melanoma -43.4% | MCF7 breast 5.38% | HCC-2998 colon -50.5%
inactive: BT-549 breast 68.4% | SW-620 colon 13.9% | HCT-116 colon 13.7% | KM12 colon 44%

CCc1ccccc1-n1c(-c2ccc(OC)cc2)cc(-c2ccc(OC)cc2)c(C#N)c1=O
inactive: T-47D breast 90.6% | BT-549 breast 101% | MDA-MB-435 melanoma 104% | SW-620 colon 93.9% | MCF7 breast 93% | HCT-116 colon 51.1% | HCC-2998 colon 97.1% | KM12 colon 92.5%

COc1cc(OC)c(/C=C/C(=O)c2c(OC)cccc2OC)c(OC)c1
active: BT-549 breast 7.43% | MDA-MB-435 melanoma -22% | HCT-116 colon 9.06% | HCC-2998 colon 0.761% | KM12 colon 8.59%
inactive: T-47D breast 30.1% | SW-620 colon 17.7% | MCF7 breast 25.1%

N#Cc1c(-c2ccc(Cl)cc2)c(C#N)c2c(C#N)c(N)nn2c1N
inactive: T-47D breast 57% | BT-549 breast 75.5% | MDA-MB-435 melanoma 95.4% | SW-620 colon 94.7% | MCF7 breast 81.3% | HCT-116 colon 96.1% | HCC-2998 colon 102% | KM12 colon 92.9%

Fc1cccc(Oc2ccc(Nc3ncnc4ccc(OCCCN5CCOCC5)cc34)cc2Cl)c1
inactive: T-47D breast 36% | BT-549 breast 79% | MDA-MB-435 melanoma 54.3% | SW-620 colon 61.1% | MCF7 breast 50.4% | HCT-116 colon 69.4% | HCC-2998 colon 57% | KM12 colon 45.9%

O=C(COc1ccc(-c2nc3cc(Cl)c(Cl)cc3[nH]2)cc1)N=Nc1c(O)[nH]c2ccc(Cl)cc12
inactive: T-47D breast 56.8% | BT-549 breast 76.7% | MDA-MB-435 melanoma 83.5% | SW-620 colon 56.1% | MCF7 breast 25.6% | HCT-116 colon 54.4% | HCC-2998 colon 95.1% | KM12 colon 64.5%

CC(C)COc1nc2c(c(=O)n(C)c(=O)n2C)n1C
inactive: T-47D breast 88.6% | BT-549 breast 103% | MDA-MB-435 melanoma 104% | SW-620 colon 102% | MCF7 breast 86.4% | HCT-116 colon 107% | HCC-2998 colon 102% | KM12 colon 99.5%

N#CC1=C(N)Oc2c(ccc3ccccc23)C1c1ccccc1 (stereo not drawn)
active: BT-549 breast -16.5% | MDA-MB-435 melanoma -38.9% | HCT-116 colon 3.37% | HCC-2998 colon -4.65%
inactive: T-47D breast 63.5% | SW-620 colon 28.2% | MCF7 breast 11.1% | KM12 colon 14.7%

CCC(C(=O)[C@@H](C)[C@@H](O)[C@H](C)[C@@H]1O[C@@H]([C@@H](CC)C(=O)ONC(=O)c2ccccc2)CC[C@@H]1C)[C@H]1O[C@]2(C=CC(=O)[C@]3(CC[C@@](C)([C@H]4CC[C@](O)(CC)[C@H](C)O4)O3)O2)[C@H](C)C[C@@H]1C (stereo partly drawn)
inactive: T-47D breast 21.4% | MDA-MB-435 melanoma 20.8% | SW-620 colon 19.7% | HCC-2998 colon 20.7% | KM12 colon 16.2%
active: BT-549 breast 6.21% | MCF7 breast 3.51% | HCT-116 colon -36.9%

O=C1C(=O)N(Cc2ccc(-c3ccccc3)cc2)c2ccc(OC(F)(F)F)cc21
active: BT-549 breast 0.708% | HCT-116 colon 9.92%
inactive: T-47D breast 49.7% | MDA-MB-435 melanoma 38% | SW-620 colon 23.5% | MCF7 breast 11.6% | HCC-2998 colon 36.6% | KM12 colon 12.5%

Cc1cccc(/C=C2\CN(C(=O)OC(C)(C)C)C/C(=C\c3cccc(C)c3)C2=O)c1
inactive: T-47D breast 87.8% | BT-549 breast 105% | MDA-MB-435 melanoma 93.1% | MCF7 breast 23.2% | HCT-116 colon 11.2% | HCC-2998 colon 103% | KM12 colon 74.1%
active: SW-620 colon 7.71%

O=C(/C=C/c1cccs1)Nc1ncc(Cc2ccccc2F)s1
active: MDA-MB-435 melanoma -64.4%
inactive: T-47D breast 23.8% | BT-549 breast 52.3% | SW-620 colon 24.5% | MCF7 breast 17.1% | HCT-116 colon 28.6% | HCC-2998 colon 44.4% | KM12 colon 16.7%

COc1ccc(C2=C(Br)C(=O)c3nc(C)ccc3C2=O)cc1
inactive: T-47D breast 72.8% | BT-549 breast 93.4% | MDA-MB-435 melanoma 103% | SW-620 colon 27.2% | MCF7 breast 74.7% | HCT-116 colon 74.1% | HCC-2998 colon 104% | KM12 colon 91.9%

O=C(Nc1ccc(Oc2cccc(Cl)c2)c(Cl)c1)c1cnccn1
active: MDA-MB-435 melanoma -39.7%
inactive: T-47D breast 40.7% | BT-549 breast 57.4% | SW-620 colon 22.7% | MCF7 breast 20.3% | HCT-116 colon 20.9% | HCC-2998 colon 50.8% | KM12 colon 20.7%

O=C(Nc1nc2cc(C(=O)N3CCN(C(c4ccccc4)c4ccccc4)CC3)ccc2o1)c1ccc(NC2CCCCC2)c([N+](=O)[O-])c1
inactive: T-47D breast 44.3% | BT-549 breast 83.4% | MDA-MB-435 melanoma 64.9% | SW-620 colon 44.3% | MCF7 breast 50.2% | HCT-116 colon 40.9% | HCC-2998 colon 62.2% | KM12 colon 51.4%

CC(C)(C)CC(C)(C)NC(=O)Nc1ncccc1OCc1ccccc1
inactive: T-47D breast 72% | BT-549 breast 98.2% | MDA-MB-435 melanoma 99.7% | SW-620 colon 98.6% | MCF7 breast 80.6% | HCT-116 colon 75.2% | HCC-2998 colon 92.9% | KM12 colon 94.5%

O=C(N(c1ccccc1)c1ccccc1)n1cc(I)c2nc(Cl)nc(Cl)c21
inactive: T-47D breast 61.2% | BT-549 breast 47.4% | MDA-MB-435 melanoma 37.4% | SW-620 colon 26% | MCF7 breast 25.5% | HCT-116 colon 25.7% | HCC-2998 colon 93.3% | KM12 colon 44.1%

CNc1nnc2n(-c3ccccc3)c(=O)c3cnn(-c4ccccc4)c3n12
inactive: T-47D breast 37.1% | BT-549 breast 74% | MDA-MB-435 melanoma 98.2% | SW-620 colon 105% | MCF7 breast 86.7% | HCT-116 colon 77.7% | HCC-2998 colon 112% | KM12 colon 87.4%

CCN(CC)CCn1c2ccc(OC)cc2c2sc3cc(OC)ccc3c(=O)c21
inactive: T-47D breast 48.5% | BT-549 breast 61.7% | MDA-MB-435 melanoma 35.7% | HCC-2998 colon 35.7% | KM12 colon 22.4%
active: SW-620 colon 8.87% | MCF7 breast 4.61% | HCT-116 colon 4.6%

O=C(Nc1ccc(Oc2cccc(Cl)c2)c(Cl)c1)c1cccnc1
inactive: T-47D breast 35.6% | BT-549 breast 53.3% | SW-620 colon 25.4% | MCF7 breast 21.6% | HCT-116 colon 29.9% | HCC-2998 colon 58% | KM12 colon 28.1%
active: MDA-MB-435 melanoma -44.3%

CCCn1cc2c(=O)nc3sc(Cc4ccccc4)c(C)n3c2n1
inactive: T-47D breast 84.8% | BT-549 breast 106% | MDA-MB-435 melanoma 106% | SW-620 colon 101% | MCF7 breast 91.6% | HCT-116 colon 102% | HCC-2998 colon 104% | KM12 colon 94.4%

OCCn1cc(-c2nc(-c3c[nH]c4ncccc34)cs2)c2cc(F)ccc21
inactive: T-47D breast 35.2% | BT-549 breast 68.7% | SW-620 colon 57.9% | MCF7 breast 48.1% | HCT-116 colon 62.4% | HCC-2998 colon 65.3% | KM12 colon 28.4%
active: MDA-MB-435 melanoma 5.03%

O=C(N/N=C/c1c(Cl)cccc1Cl)c1cccnc1Nc1cccc(C(F)(F)F)c1
inactive: T-47D breast 15.7% | BT-549 breast 43% | MDA-MB-435 melanoma 36.2% | SW-620 colon 44.9% | MCF7 breast 23.2% | HCT-116 colon 35.5% | HCC-2998 colon 72.2% | KM12 colon 41.9%

CN(C)CCNC(=O)c1cc2c3cc(Cl)ccc3[nH]c2c2ncccc12
active: MDA-MB-435 melanoma -41.3% | SW-620 colon -2.12% | MCF7 breast -16.1% | HCT-116 colon -56.6% | HCC-2998 colon -45.1%
inactive: T-47D breast 24% | BT-549 breast 29.5% | KM12 colon 25.2%

CSc1nc2ccccc2cc1/C=[N+](\[O-])c1ccccc1
inactive: T-47D breast 61.6% | BT-549 breast 66.1% | MDA-MB-435 melanoma 45.9% | SW-620 colon 28.9% | MCF7 breast 24.9% | HCT-116 colon 10.4% | HCC-2998 colon 110% | KM12 colon 100%

O=C(Nc1ccc(Oc2cccc(F)c2)c(Cl)c1)c1cccnc1
inactive: T-47D breast 33.5% | BT-549 breast 48.6% | SW-620 colon 25.8% | MCF7 breast 19.6% | HCT-116 colon 33.7% | HCC-2998 colon 57.7% | KM12 colon 29.3%
active: MDA-MB-435 melanoma 1.64%

CCCCCCCC[C@@H]1N[C@@H](C(=O)OC)Cc2c1[nH]c1ccccc21
inactive: T-47D breast 92.7% | BT-549 breast 105% | MDA-MB-435 melanoma 99.8% | SW-620 colon 94.6% | MCF7 breast 92% | HCT-116 colon 95.7% | HCC-2998 colon 107% | KM12 colon 99.7%

COc1ccc(Nc2ncc(Br)c(NCCCNC(=O)C3CCCC3)n2)cc1
inactive: T-47D breast 77.5% | BT-549 breast 40.4% | MDA-MB-435 melanoma 63% | SW-620 colon 41.2% | MCF7 breast 41.8% | HCT-116 colon 23.6% | HCC-2998 colon 69.7% | KM12 colon 23%

Cc1ccc(-c2nc([P+](c3ccccc3)(c3ccccc3)c3ccccc3)c(S(=O)(=O)c3ccc(C)cc3)o2)cc1
active: BT-549 breast 8.67% | MDA-MB-435 melanoma -2.81% | SW-620 colon -70.3% | HCT-116 colon -68.6%
inactive: T-47D breast 18.6% | MCF7 breast 13.5% | HCC-2998 colon 38.3% | KM12 colon 18.8%

— PubChem BioAssay (NCI)
